The text below walks through data of PubChem BioAssay AID1240 (Sanford-Burnham Center for Chemical Genomics, 2008).

The structures appear in SMILES notation. The whole screen tested about 50,000 compounds, of which about 800 (1.6%) showed an effect of 50% or more. Shown is part of a subset that was picked to be rich in strong results.

For the assay, the target named is Bcl-2-like protein 10 (Homo sapiens) (UniProt Q9HD36). As to the kind of experiment: Phenotype converters, Bcl-B/TR3 peptide binding displacement, primary biochemical FP (AID 1240).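 Note: 0% = Bcl-B with tracer peptide and DMSO and 100% = tracer peptide lacking Bcl-B.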 As to conditions: GST-Bcl-B / FITC-TR3 peptide fluorescence polarization; stronger effect = higher value; compound at 3.75 mg/L. Background: Fluorescence polarisation rises when a labelled molecule tumbles more slowly, as on binding a larger partner.
Chain of Bcl-2-like protein 10 (Homo sapiens) (Q9HD36 whole entry, looked up): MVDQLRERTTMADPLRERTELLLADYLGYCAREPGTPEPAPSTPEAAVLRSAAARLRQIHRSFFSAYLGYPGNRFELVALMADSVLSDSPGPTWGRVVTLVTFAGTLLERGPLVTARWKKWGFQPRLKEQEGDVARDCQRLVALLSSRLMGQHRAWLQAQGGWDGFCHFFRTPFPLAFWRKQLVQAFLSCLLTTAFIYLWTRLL
Consider `COc1ccc(OCCCCN2CCN(C)CC2)cc1`, for which the displacement is -5.8%.

Regarding `CCN(CC)c1ccc(NC(=O)c2cncc(Br)c2)cc1`, the displacement is 84.2%.

`CC1=C(C(=O)Nc2ccccc2C)C(c2ccc(F)cc2)NC(=O)N1` (stereo unspecified): the displacement was found to be 16.2%.

`Cc1nc(SCC(=O)Nc2nnc(-c3ccccc3)s2)n[nH]1`: the displacement was 11.9%.

`O=C(COc1ccccc1[N+](=O)[O-])Nc1ccc2oc(-c3ccccc3F)nc2c1`: the displacement came out at 2.9%.

Regarding `N#Cc1c(NC(=O)c2ccc(C(=O)O)cc2C(=O)O)sc2c1CCCC2`, the displacement is 11%.

Consider `CC(=O)Nc1ccccc1NC(=O)COc1ccccc1C`, for which the displacement was 11.1%.

For the molecule `Cc1c(Cl)cccc1NC1C=CS(=O)(=O)C1` (stereo unspecified), the displacement is 14%.

Take `O=C(c1ccc(Cl)cc1Cl)N1CCN(c2nc3ccc([N+](=O)[O-])cc3s2)CC1`: the displacement was found to be 100%.

Consider `O=C1NC(=O)N(c2ccc3c(c2)OCO3)C(=O)/C1=C/c1ccc(I)o1`, for which the displacement was 17.5%.

With `CC(=O)Oc1ccc(N2C(=O)C3C4C=CC(C4=C(C)C)C3C2=O)cc1` (stereo unspecified), the displacement was -3.2%.

With `CCC(=O)/C(C)=C(\NC(=O)c1ccccc1)c1ccccc1`, the displacement worked out at -4.8%.

With `CCOC(=O)C1=C(O)/C(=C/c2cccnc2)SC1=Nc1ccc([N+](=O)[O-])cc1`, the displacement came out at 55.2%.

Take `Cc1ccccc1OCC(=O)N1N=C(c2ccc(F)cc2)CC1(O)C(F)(F)F` (stereo unspecified): the displacement is -4.5%.

Turning to `Cc1sc2nc(SCC(=O)NCCO)n(-c3ccccc3)c(=O)c2c1C`, the displacement turned out to be 1.9%.

For the molecule `COc1ccc(N2C(=O)NC(=O)/C(=C\c3ccc(-c4ccccc4C(=O)O)o3)C2=O)cc1`, the displacement is -88.8%.

Turning to `Cc1ccc([N+](=O)[O-])cc1-c1ccc(/C=C(\C#N)c2nc3ccccc3[nH]2)o1`, the displacement was -0.7%.

On to `COc1ccccc1OCC(=O)Nc1ccc2c(c1)OCCO2`, for which the displacement came to 2.2%.

Take `c1ccc(CCSc2nc3ccccc3[nH]2)cc1`: the displacement stood at 6.2%.

As to `CCOc1cc(OCC)cc(C(=O)Nc2ccc(-c3nc4ncccc4o3)cc2)c1`, the displacement is 0.6%.

Regarding `O=[N+]([O-])c1ccc(-c2ccc(/C=N/n3cnnc3)o2)cc1`, the displacement was 139%.

Turning to `Cn1c(CNc2ccccc2O)nc2ccccc21`, the displacement is 0.7%.

With `COc1cc(/C=C(\C#N)c2ccc([N+](=O)[O-])cc2)c(OC)cc1Br`, the displacement came out at 14.7%.

Consider `COc1ccccc1/C=C1\SC(=S)N(c2c(C)n(C)n(-c3ccccc3)c2=O)C1=O`, for which the displacement came to 1.2%.

`O=C(N/N=C/c1cccs1)C1CC(=O)N(c2ccc(Cl)cc2)C1` (stereo unspecified): the displacement is -9.3%.

As for `Cc1ccc(-c2ccc(C=C3C(=O)NC(=O)NC3=O)o2)c([N+](=O)[O-])c1`, the displacement is 1.3%.

Take `CCOc1ccc2nc(NC(=O)c3ccccc3C(=O)O)sc2c1`: the displacement was -7%.

As for `CCN(CC)c1ccc(C=C(C(C)=O)C(C)=O)c(OC(C)=O)c1`, the displacement is 48.6%.

In the case of `O=C(C1CCCCC1)N1CCN=C1c1ccccc1`, the displacement is -1%.

For the molecule `CCOc1ccc(C(=O)NCc2cccs2)cc1OCC`, the displacement is -0.9%.

For `CCc1cc2c(=O)c(-c3nc4ccccc4s3)coc2c(CN(C)C)c1O`, the displacement came out at -15%.

Turning to `Cc1cc(C=C2C(=O)c3ccccc3C2=O)c(C)n1-c1ccc(N2CCOCC2)cc1`, the displacement was 0.7%.

Consider `CCOC(=O)C1=C(C)N=c2s/c(=C\c3ccccc3OC)c(=O)n2C1c1ccc(C)cc1` (stereo unspecified), for which the displacement is -2.8%.

Turning to `CCOC(=O)c1c(NC(=O)c2ccc(Cl)cc2)sc(C(=O)Nc2ccccc2OCC)c1C`, the displacement was 3.5%.

As to `Cc1nnc(C)n1/N=C/c1ccc(O)c(O)c1`, the displacement was 15.9%.

For `O=C/C(=C\Nc1ccc(S(=O)(=O)CCO)cc1)c1nc2ccccc2o1`, the displacement stood at 9.7%.

`CN(C)c1ccc(/C=N/Nc2cc(N3CCOCC3)ncn2)cc1`: the displacement is -14.2%.

For the molecule `O=c1oc2c3c4c(cc2cc1CCO)CCCN4CCC3`, the displacement amounted to 75.8%.

As for `O=C(N/N=C\c1ccc(Cl)c(Cl)c1)c1cnccn1`, the displacement is -7.3%.

`COc1ccc(/C=C2\C(=O)NN(c3ccc(Cl)c(Cl)c3)C2=O)cc1OC`: the displacement was -13.2%.

Turning to `CCOC(=O)C1=C(C)N=c2s/c(=C\c3ccc(N(C)C)o3)c(=O)n2C1c1ccc(F)cc1` (stereo unspecified), the displacement is -22.6%.

On to `Cc1oc2ccc(OCc3c(F)cccc3Cl)cc2c1C(=O)O`, for which the displacement came out at 11.7%.

In the case of `CCOC(=O)c1ccc(NC(=O)c2cc(-c3cccs3)nc3ccccc23)cc1`, the displacement is 4.7%.

On to `N#Cc1c(NC(=O)c2ccc(S(=O)(=O)c3ccccc3)cc2)sc2c1CCCC2`, for which the displacement worked out at 83.9%.

Turning to `COC(=O)c1ccc(C(=O)OC)c(NC(=O)COc2ccccc2Cl)c1`, the displacement came out at 73.8%.

Take `O=C(Nc1ccc(Cc2ccncc2)cc1)c1ccc(Br)o1`: the displacement is 13.1%.

In the case of `O=C1OC(c2ccccc2Br)=N/C1=C\c1cc2c(cc1Cl)OCO2`, the displacement came to 116%.

As to `Cc1sc2ncn(/N=C/C=C3\N(C)c4ccccc4C3(C)C)c(=O)c2c1C`, the displacement stood at 75.7%.

For `COc1ccc(/C(C)=N/NC(=O)CN(c2ccc(C)cc2)S(=O)(=O)c2ccccc2)cc1OC`, the displacement came to 3.8%.

In the case of `CC(C)c1nnc(NC(=O)Nc2ccc(Cl)cc2)s1`, the displacement was found to be 2.3%.

Regarding `COC(=O)C1=CN(Cc2ccc(OC)cc2)C=C(C(=O)OC)C1c1cccs1`, the displacement was 2.9%.

Regarding `COc1ccc(Br)cc1/C=C/C(=O)Nc1ccc(C)cc1[N+](=O)[O-]`, the displacement amounted to 87.4%.

Turning to `Cc1cccc(N2C(=O)c3ccc(-c4ccc5c(c4)C(=O)N(c4cccc(C)c4)C5=O)cc3C2=O)c1`, the displacement was determined as 6.7%.

`CCOc1cc(OCC)cc(C(=O)Nc2ccc(-c3nc4ccc(C)cc4o3)cc2)c1`: the displacement is -16.6%.

For the molecule `O=C(Oc1ccc(Br)cc1C(=S)N1CCOCC1)c1ccc([N+](=O)[O-])cc1`, the displacement came out at 7.3%.

Regarding `COCCCNC(=O)/C(=C/c1ccc(-c2ccc(Br)cc2)o1)NC(=O)c1ccccc1`, the displacement worked out at -6.6%.

On to `COc1ccc(/C=C2\C=C(c3ccc(Cl)cc3)OC2=O)c(OC)c1`, for which the displacement was 25.2%.

Take `C=C(C)COc1ccccc1/C=C1\N=C(c2cccs2)OC1=O`: the displacement was 0.7%.

Regarding `Cc1ccc(C23CC4CC(CC(C(=O)Nc5ccc(F)cc5F)(C4)C2)C3)cc1`, the displacement is -3.1%.

As to `Cc1c(C(=O)NCCc2ccccc2)cccc1[N+](=O)[O-]`, the displacement was determined as -8%.

As for `CCOC(=O)c1nc(NC(=O)/C=C/c2ccco2)sc1C`, the displacement worked out at 73.7%.

`Cc1cccc(-c2noc(-c3cccc([N+](=O)[O-])c3C)n2)c1`: the displacement came to 78.9%.

Turning to `CCOC(=O)c1ccccc1NC(=O)c1ccc(N(Cc2ccc(Cl)cc2)S(C)(=O)=O)cc1`, the displacement is 12.1%.

With `O=C(O)C1C2CCC(O2)C1C(=O)N1CCN(c2ccc(F)cc2)CC1` (stereo unspecified), the displacement is -9.7%.

Turning to `COc1ccc(Cl)cc1N(CC(=O)NCC(C)C)S(=O)(=O)c1ccc(C)c([N+](=O)[O-])c1`, the displacement came out at 16.7%.

On to `O=C(Nc1sc2c(c1C(=O)Nc1ccccn1)CCCCC2)c1ccccc1`, for which the displacement worked out at 95%.

Take `O=C(N/N=C/c1ccccc1)c1cc(Br)ccc1O`: the displacement is 7.4%.

For the molecule `CN1CCO/C1=C(C#N)\C=C1\Nc2ccccc2C1=O`, the displacement was determined as -77.4%.

Take `O=C(Nc1ccccc1[N+](=O)[O-])c1c(-c2cnc3ccccc3c2C(=O)Nc2ccccc2[N+](=O)[O-])cnc2ccccc12`: the displacement is -1.5%.

As to `COc1cc(C(=O)c2cc(Br)ccc2NC(=O)COc2ccccc2)cc(OC)c1OC`, the displacement amounted to 57.3%.

As to `O=C1NC(=O)N(c2ccccc2)C(=O)/C1=C\c1cccn1-c1cccc([N+](=O)[O-])c1`, the displacement worked out at -2.6%.
